# Source: PubChem BioAssay (EPA / NIEHS)
# Activity calls are given as the source filed them. The calls were made as follows: active = hit-call score of the fitted dose curve at least 0.9, where 1 is the maximum; inconclusive = response in the unintended direction; inactive = score below 0.9.
# Target: Peroxisome proliferator-activated receptor gamma (Homo sapiens) (UniProt P37231)
# Test: OT_PPARg_PPARgSRC1_1440: Odyssey Thera (OT) 24-hour Protein-Complementation Assay for Peroxisome Proliferator-activated Receptor Gamma/ SRC-1 Co-activator (AID 2283388);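 also: nuclear to cytoplasmic ratio of reconstituted Venus YFP fluorescence in fixed imaged cells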
# Summary of the method: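 Protein-fragment complementation between PPARg and coactivator SRC-1 was measured by fluorescence imaging in transiently transfected HEK293T cells after 24 h treatment. Signal was quantified as N/C ratio in the 488 nm channel, with DMSO as negative control.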
# Sequence of Peroxisome proliferator-activated receptor gamma (Homo sapiens) (P37231 whole entry, looked up): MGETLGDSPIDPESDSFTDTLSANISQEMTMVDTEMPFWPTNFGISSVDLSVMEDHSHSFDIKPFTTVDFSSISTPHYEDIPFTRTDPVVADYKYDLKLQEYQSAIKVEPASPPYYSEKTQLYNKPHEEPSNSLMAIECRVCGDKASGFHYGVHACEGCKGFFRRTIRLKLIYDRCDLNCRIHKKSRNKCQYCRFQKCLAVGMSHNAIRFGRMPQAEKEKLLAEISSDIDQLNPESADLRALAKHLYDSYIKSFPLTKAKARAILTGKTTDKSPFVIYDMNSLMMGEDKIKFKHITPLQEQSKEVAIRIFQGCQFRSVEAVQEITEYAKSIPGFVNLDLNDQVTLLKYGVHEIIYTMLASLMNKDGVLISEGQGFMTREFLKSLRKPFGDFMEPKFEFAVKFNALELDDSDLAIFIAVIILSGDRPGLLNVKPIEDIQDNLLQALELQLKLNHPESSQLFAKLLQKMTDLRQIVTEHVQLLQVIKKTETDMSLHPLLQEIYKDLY
row,SMILES,outcome
1,CC(=O)CCC(C)C,inactive
2,CC(C)Nc1ccc(NC(C)C)c2c1C(=O)c1ccccc1C2=O,inactive
3,OCC1CCCO1 (stereo unspecified),inactive
4,F[Si-2](F)(F)(F)(F)F,inactive
5,CCCCCCCC/C=C\CCCCCCCC(=O)N(C)CC(=O)O,inactive
6,CC(C)(C)c1cc(Cc2cc(C(C)(C)C)c(O)c(C(C)(C)C)c2)cc(C(C)(C)C)c1O,inactive
7,CCc1cc(Cc2cc(CC)c(N)c(CC)c2)cc(CC)c1N,inactive
8,O=C(c1ccccc1)c1ccc(O)cc1O,inactive
9,CCCCOC(=O)[C@H](C)O,inactive
10,Cc1ccc([N+](=O)[O-])c(C)c1,inactive
11,CCN=C1C=CC(=C(c2ccc(N(CC)CC)cc2)c2ccc(N(CC)CC)cc2)c2ccccc21,inactive
12,Cc1ccc(O)c(-n2nc3ccccc3n2)c1,inactive
13,CC(C)OC=O,inactive
14,CCCCOC(=O)C(C)O (stereo unspecified),inactive
15,CC(C)(C)c1cc(CCC(=O)OCC(COC(=O)CCc2cc(C(C)(C)C)c(O)c(C(C)(C)C)c2)(COC(=O)CCc2cc(C(C)(C)C)c(O)c(C(C)(C)C)c2)COC(=O)CCc2cc(C(C)(C)C)c(O)c(C(C)(C)C)c2)cc(C(C)(C)C)c1O,inactive
16,COCCOCCC[Si](C)(O[Si](C)(C)C)O[Si](C)(C)C,inactive
17,CCCCCCCC/C=C\CCCCCCCC(=O)OCC(O)CO (stereo unspecified),inactive
18,CCC(Cc1c(I)cc(I)c(N)c1I)C(=O)O (stereo unspecified),inactive
19,CCOC(=O)C1CC(=O)C(=C(O)C2CC2)C(=O)C1 (stereo unspecified),inactive
20,CCOC(OCC)OCC,inactive
21,CCCCCCCCCCCCCC[P+](CCCC)(CCCC)CCCC,inactive
